Experimental data taken from PubChem BioAssay (EPA / NIEHS).
Records with an inconclusive call do not appear. Calls of active or inactive are those of the source. How the source made its calls, unless noted: active means hit-call score of the fitted dose curve at least 0.9, where 1 is the maximum; inactive means score below 0.9.

Key:
[1] = IUF_NPC1a_proliferation_area_72hr: Leibniz Research Institute for Environmental Medicine (IUF) 72-hour Neural Progenitor Cell Proliferation Area Assay (NPC1a) (AID 2284208)
Method in brief: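 hNPC spheres (human fetal cortex, GW 16-19), one per poly-Hema U-bottom well; EGF+FGF medium; dosed day 0, no re-dosing; 72 h, 37C, 5% CO2; phase-contrast sphere area; DMSO = baseline; minus-GF = positive ctrl.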

[2] = IUF_NPC1_viability_72hr: Viability Assessment at 72 hours in the Leibniz Research Institute for Environmental Medicine (IUF) Neural Progenitor Cell Proliferation Assay (NPC1) (AID 2284209)
Method in brief: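 Single spheres (0.25-0.35 mm) of human fetal cortex-derived neural progenitor cells were grown in proliferation medium with EGF and FGF at 37C and 5% CO2. They were exposed for 72 h without renewal, and viability was read by alamar blue resorufin fluorescence.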

[3] = CCTE_Mundy_HCI_Cortical_Synap_Neur_Matur_NeuriteSpotCountPerNeuriteLength: CCTE's Synaptogenesis and Neurite Maturation Assay in rat cortical cells for Neurite Spot Count per Neurite Length, Mundy Lab (AID 2284210)
Method in brief: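 Primary rat cortical neurons, compound exposure DIV 7–12, 288.33 h endpoint. Hoechst, anti-MAP2 and anti-synaptophysin labelling; neurite-associated puncta per neurite length scored by automated imaging relative to DMSO controls.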

[4] = CCTE_Mundy_HCI_Cortical_Synap_Neur_Matur_BPCount: CCTE's Synaptogenesis and Neurite Maturation Assay in rat cortical cells for Branch Point Count, Mundy Lab (AID 2284211)
Method in brief: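 Rat primary cortical cultures, AraC added DIV 5; chemicals dosed DIV 7 through DIV 12. Fixed cells stained for MAP2, synaptophysin and Hoechst; neurite branch points counted by automated high-content imaging, fitted relative to DMSO.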

[5] = CCTE_Mundy_HCI_Cortical_NOG_NeuriteCount: CCTE's Neurite Outgrowth Assay in rat cortical cells for Neurite Count, Mundy Lab (AID 2284212);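 further: cells fixed about two days after chemical exposure began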
Method in brief: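 Neurite number per cell from high-content imaging of betaIII-tubulin immunostaining, with Hoechst nuclear counterstain.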

[6] = CCTE_Mundy_HCI_Cortical_NOG_NeuriteLength: CCTE's Neurite Outgrowth Assay in rat cortical cells for Neurite Length, Mundy Lab (AID 2284213);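 further: neurites imaged about 48 to 50 h after chemical exposure began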
Method in brief: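 Neurite length was read by high-content imaging of βIII-tubulin-labelled neurites in rat primary cortical cultures. Activity was fitted relative to DMSO.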

[7] = CCTE_Mundy_HCI_Cortical_Synap_Neur_Matur_NeuriteLength: CCTE's Synaptogenesis and Neurite Maturation Assay in rat cortical cells for Neurite Length, Mundy Lab (AID 2284214)
Method in brief: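 Rat primary cortical cultures, AraC added DIV 5, dosed DIV 7 through DIV 12 […]. Fixed, MAP2/synaptophysin immunostained with Hoechst; neurite length by high-content imaging, fitted in positive direction versus DMSO.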

[8] = CCTE_Mundy_HCI_Cortical_Synap_Neur_Matur_NeuriteSpotCountPerNeuron: CCTE's Synaptogenesis and Neurite Maturation Assay in rat cortical cells for Neurite Spot Count per Neuron Count, Mundy Lab (AID 2284215)
Method in brief: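 Read-out: neurite-associated synaptophysin puncta per neuron, imaged by high-content analysis after MAP2, synaptophysin and Hoechst staining. Rat primary cortical cultures, dosed DIV 7 through DIV 12; DMSO served as baseline.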

[9] = CCTE_Mundy_HCI_Cortical_Synap_Neur_Matur_SynapseCount: CCTE's Synaptogenesis and Neurite Maturation Assay in rat cortical cells for Synapse Count, Mundy Lab (AID 2284218)
Method in brief: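 Rat primary cortical cultures, AraC at DIV 5, chemical dosing DIV 7 to DIV 12 (288.33 h). Fixed cells stained for MAP2, synaptophysin and Hoechst; synapses per neuron counted by high-content imaging, loss of signal versus DMSO.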

[10] = CCTE_Mundy_HCI_hN2_NOG_NeuriteCount: CCTE's Neurite Outgrowth Assay in human hN2 cells for Neurite Count, Mundy Lab (AID 2284219; active means hit-call score of the fitted dose curve at least 0.9, where 1 is the maximum)
Method in brief: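 In this morphology assay, hNP1-derived neurons received test chemical 2 h post-plating and were fixed two days later in warm paraformaldehyde/sucrose containing Hoechst 33342. Neurites, labelled by rabbit anti-βIII-tubulin (1:800) and Alexa Fluor-488 (1:500), were counted automatically.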

[11] = CCTE_Mundy_HCI_hN2_NOG_NeuriteLength: CCTE's Neurite Outgrowth Assay in human hN2 cells for Neurite Length, Mundy Lab (AID 2284220; active means hit-call score of the fitted dose curve at least 0.9, where 1 is the maximum)
Method in brief: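 Plate hNP1-derived neurons, then add chemical 2 h later as a 1/10 dilution. Stain with anti-βIII-tubulin then Alexa Fluor-488 secondary, and image automatically to measure neurite length.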

[12] = CCTE_Mundy_HCI_hN2_NOG_NeuronCount: CCTE's Neurite Outgrowth Assay in human hN2 cells for Neuron Count, Mundy Lab (AID 2284221; active means hit-call score of the fitted dose curve at least 0.9, where 1 is the maximum)
Method in brief: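 Read-out is the number of betaIII-tubulin-positive neurons imaged by automated high-content analysis, with DMSO as negative control.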

[13] = CCTE_Mundy_HCI_Cortical_Synap_Neur_Matur_NeuriteCount: CCTE's Synaptogenesis and Neurite Maturation Assay in rat cortical cells for Neurite Count, Mundy Lab (AID 2284222)
Method in brief: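 Primary rat cortical cells were plated, treated with AraC at DIV 5, then exposed to chemicals from DIV 7 through DIV 12. After fixation and immunostaining for MAP2 and synaptophysin, imaging quantified neurites, with DMSO as the negative control.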

[14] = CCTE_Mundy_HCI_Cortical_Synap_Neur_Matur_CellBodySpotCount: CCTE's Synaptogenesis and Neurite Maturation Assay in rat cortical cells for Cell Body Spot Count, Mundy Lab (AID 2284223)
Method in brief: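 Read-out: cell body-associated synaptophysin puncta per neuron, imaged after MAP2, synaptophysin and Hoechst staining. Rat cortical cells, AraC DIV 5, chemical dosing DIV 7, fixation DIV 12. Activity fitted in positive direction relative to DMSO baseline.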

[15] = UKN4_HCS_LUHMES_cell_viability: Viability Assessment in the University of Konstanz (UKN) Leist Lab Neurite Outgrowth Assay in human LUHMES cells (UKN4) (AID 2284232)
Method in brief: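 LUHMES precursors differentiated 2 days, replated at 30000 cells/well without cAMP/GDNF, then compound-treated 24 h. Viability from Hoechst H-33342 and calcein-AM live staining (30 min) by high-content fluorescence imaging; bidirectional fit versus DMSO.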

[16] = UKN2_HCS_IMR90_cell_viability: Viability Assessment in the University of Konstanz (UKN) Leist Lab Neural Crest Cell Migration Assay in human induced IMR90 Pluripotent Stem Cells (UKN2) (AID 2284233);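 further: viability of neural crest cells differentiated from IMR90 iPSC measured by calcein-AM fluorescence imaging; cells exposed to compound for 24 h after a 24 h migration phase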
Method in brief: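 Human IMR90-derived neural crest cells were allowed to migrate for 24 h into a cell-free zone, then exposed to test chemicals for 24 h. Calcein-AM and Hoechst staining with high-content imaging gave viability, analysed against DMSO baseline.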

[17] = CCTE_Mundy_HCI_Cortical_NOG_BPCount: CCTE's Neurite Outgrowth Assay in rat cortical cells for Branch Point Count, Mundy Lab (AID 2284237);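 further: branch points counted about two days after chemical exposure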
Method in brief: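 Measured 50.33 h after dosing, this morphology endpoint uses rat primary cortical cultures labelled for betaIII-tubulin. Branch points are quantified by high-content imaging, with DMSO as negative control and baseline.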

[18] = CCTE_Mundy_HCI_hNP1_Casp3_7: CCTE's Caspase-Glo 3/7 Assay in human neuroprogenitor cells for Apoptosis, Mundy Lab (AID 2284240)
Method in brief: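 Apoptosis is scored by activated caspase-3/7 luminescence in WA09-derived neural progenitor cells, measured 26.5 h after chemical dosing. Values represent gain of signal relative to DMSO vehicle.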

[19] = CCTE_Mundy_HCI_hNP1_CellTiter: CCTE's Cell Titer-Glo 2 Assay in human neuroprogenitor cells for Viability, Mundy Lab (AID 2284241; active means hit-call score of the fitted dose curve at least 0.9, where 1 is the maximum)
Method in brief: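 Human neural progenitor cells (hNP1, WA09-derived) were plated on poly-L-ornithine/laminin and grown 40 to 44 hours at 37 °C, 5% CO2 before chemical addition. Twenty-four hours later, ATP was measured by CellTiter-Glo luminescence; loss of signal versus DMSO indicates reduced viability.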

[20] = CCTE_Mundy_HCI_Cortical_Synap_Neur_Matur_NeuronCount: CCTE's Synaptogenesis and Neurite Maturation Assay in rat cortical cells for Neuron Count, Mundy Lab (AID 2284242; active means hit-call score of the fitted dose curve at least 0.9, where 1 is the maximum;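 further: hits reduce neuron count versus DMSO baseline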)
Method in brief: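 Rat primary cortical cells, AraC added at DIV 5, dosed with media change from DIV 7 to DIV 12. Fixed, Hoechst-stained and immunolabelled for MAP2 and synaptophysin; neuron number counted by high-content imaging, loss fitted versus DMSO.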

[21] = IUF_NPC2c_oligodendrocyte_migration_120hr: Leibniz Research Institute for Environmental Medicine (IUF) 120-hour Neural Progenitor Cell Migration Assay for Oligodendrocyte Migration (NPC2c) (AID 2284297);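 further: O4-positive oligodendrocyte migration distance divided by radial glia migration distance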
Method in brief: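 hNPC spheres (GW 16-19 cortex), PDL/laminin, DMEM/F12 3:1 + 1% N2, 37C. Dosing day 0–5, half feed day 3, DMSO ≤0.1%. Fixed 120 h; O4 ICC + Hoechst, HCI. Readout: mean oligodendrocyte distance from sphere edge / radial glia distance.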

[22] = IUF_NPC2a_radial_glia_migration_120hr: Leibniz Research Institute for Environmental Medicine (IUF) 120-hour Neural Progenitor Cell Migration Assay for Radial Glia Migration (NPC2a) (AID 2284298)
Method in brief: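 Hoechst-stained nuclei imaged at 120 h; algorithm maps sphere core by densest nuclei, sets migration edge at density threshold, gives radial glia migration distance (um) per well vs DMSO. hNPC spheres (0.3 mm), PDL/laminin, DMEM/F12 3:1 + 1% N2.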

[23] = IUF_NPC2a_radial_glia_migration_72hr: Leibniz Research Institute for Environmental Medicine (IUF) 72-hour Neural Progenitor Cell Migration Assay for Radial Glia Migration (NPC2a) (AID 2284299)
Method in brief: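 Human fetal neural progenitor spheres (0.3 mm) plated on poly-D-lysine/laminin in N2 differentiation medium and exposed from day 0 at 7 concentrations; radial glia migration distance from sphere edge measured at 72 h on brightfield images, mean of four directions, vs DMSO.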

[24] = IUF_NPC2b_neuronal_migration_120hr: Leibniz Research Institute for Environmental Medicine (IUF) 120-hour Neural Progenitor Cell Migration Assay for Neuron Migration (NPC2b) (AID 2284300)
Method in brief: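 hNPC spheres, PDL/laminin, DMEM:F12 3:1 + 1% N2, 37C/5% CO2; 7 concentrations + solvent control (DMSO ≤0.1%), 5 d exposure, half-feed day 3. Fix 120 h, TUBB3 ICC, HCI: mean neuron migration distance ÷ glia distance.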

[25] = IUF_NPC3_neuronal_differentiation_120hr: Leibniz Research Institute for Environmental Medicine (IUF) 120-hour Neuronal Differentiation Assay (NPC3) (AID 2284301)
Method in brief: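 Single 0.3 mm neurospheres from human fetal cortex were plated in differentiation medium containing test compound. Medium was half-replaced on day 3. After 120 h cells were fixed, immunostained and imaged, and neuronal fraction was scored against DMSO control.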

[26] = IUF_NPC4_neurite_length_120hr: Leibniz Research Institute for Environmental Medicine (IUF) 120-hour Neuronal Morphology Assay for Neurite Length (NPC4) (AID 2284302)
Method in brief: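 Read-out is mean neurite length in µm of TUBB3-positive neurons, skeletonized from high-content fluorescence images after 120 h. Single 0.3 mm primary human neural progenitor spheres differentiated on poly-D-lysine/laminin under continuous compound exposure; DMSO was baseline.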

[27] = IUF_NPC4_neurite_area_120hr: Leibniz Research Institute for Environmental Medicine (IUF) 120-hour Neuronal Morphology Assay for Neurite Area (NPC4) (AID 2284305; active means hit-call score of the fitted dose curve at least 0.9, where 1 is the maximum)
Method in brief: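 Neurite area is read out as the mean pixel area, excluding nuclei, of skeletonized TUBB3-positive neurons imaged after 120 h. Primary human neural progenitor spheres differentiated on poly-D-lysine/laminin with compound present from day 0. Activity was referenced to DMSO controls.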

[28] = IUF_NPC2-5_cytotoxicity_72hr: Cytotoxicity Assessment at 72 hours in the Leibniz Research Institute for Environmental Medicine (IUF) Neural Progenitor Cell Migration and Differentiation Assay for Cytotoxicity (NPC2-5) (AID 2284306; active means hit-call score of the fitted dose curve at least 0.9, where 1 is the maximum;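 further: LDH release into supernatant measured by resorufin fluorescence marking membrane damage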)
Method in brief: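 Membrane integrity loss was scored from fluorescence (RFU) of resorufin generated by LDH in culture supernatant, 72 h after dosing. Differentiating human progenitor spheres received seven serial compound concentrations alongside a solvent control.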

[29] = IUF_NPC2-5_cytotoxicity_120hr: Cytotoxicity Assessment at 120 hours in the Leibniz Research Institute for Environmental Medicine (IUF) Neural Progenitor Cell Migration and Differentiation Assay (NPC2-5) (AID 2284307; active means hit-call score of the fitted dose curve at least 0.9, where 1 is the maximum)
Method in brief: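 hNPC spheres on PDL/laminin, N2 medium, 37C; 7 concs + solvent control, DMSO ≤0.1%; 5-day exposure, half medium changed day 3. LDH in supernatant at 120 h, resazurin→resorufin fluorescence, gain-of-signal.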

[30] = IUF_NPC2-5_cell_number_120hr: Cell Number Assessment at 120 hours in the Leibniz Research Institute for Environmental Medicine (IUF) Neural Progenitor Cell Migration and Differentiation Assay (NPC2-5) (AID 2284308);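 further: count of Hoechst-stained nuclei in migration zone around plated human neural progenitor spheres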
Method in brief: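 Hoechst-stained nuclei within the migration area were counted by automated high content imaging after 120 h. Single hNPC spheres differentiated on poly-D-lysine/laminin in DMEM/F12 (3:1) with 1% N2, compound present throughout, DMSO ≤0.1%.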

[31] = IUF_NPC2-5_viability_120hr: Viability Assessment at 120 hours in the Leibniz Research Institute for Environmental Medicine (IUF) Neural Progenitor Cell Migration and Differentiation Assay (NPC2-5) (AID 2284312)
Method in brief: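 Alamar blue resorufin fluorescence read after 5 days of differentiation, with compound present from day 0 and replenished at day 3. Primary hNPC spheres on laminin-coated plates, 37C; seven concentrations plus solvent control, fitted against DMSO.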

[32] = IUF_NPC1_cytotoxicity_72hr: Cytotoxicity Assessment at 72 hours in the Leibniz Research Institute for Environmental Medicine (IUF) Neural Progenitor Cell Proliferation Assay (NPC1) (AID 2284332; active means hit-call score of the fitted dose curve at least 0.9, where 1 is the maximum;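 further: rising LDH signal means more cytotoxicity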)
Method in brief: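 Human fetal neural progenitor spheres (0.3 mm) in EGF/FGF proliferation medium, 37C, exposed 72 h without renewal. LDH release in supernatant read by resorufin fluorescence; gain of signal scored relative to dynamic range.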

Measured: AC50

Brc1ccc(Oc2ccc(Br)cc2Br)c(Br)c1
active: [3] 4.11 µM | [4] 3.98 µM | [5] 23.6 µM | [6] 25.2 µM | [7] 4.59 µM | [8] 8.25 µM | [9] 8.79 µM | [10] 8.93 µM | [11] 8.87 µM | [12] 4.6 µM | [13] 5.14 µM | [15] 41.5 µM | [17] 25.6 µM | [20] 7.42 µM
inactive: all other assays above
